Hits are enriched below; roughly 19% of the tested compounds scored in any of these assays.
HT1080NT lethal: kills 2HG-producing HT-1080-NT fibrosarcoma cells | HT-1080-NT fibrosarcoma viability, CellTiter-Glo ATP luminescence, 48 h | Potency, µM (titrated, usually from 46.1 µM), usual class: cytotoxic | 360,000 tested, 1.6% active | AID 686970;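 further: NT is the 2HG producing partner of a matched IDH1 knockdown line; nearly all actives have a fitted effect of over 55% in size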
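Read-out is CellTiter-Glo luminescence after 10 minutes at room temperature, following 48 hours' compound treatment of HT-1080-NT cells (750 cells/well, RPMI, 5% FBS, 37 degrees C).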
DT40 TDP1 CPT: growth inhibition of DT40 Tdp1-/-;hTDP1 cells with camptothecin (screen for TDP1 inhibitors); AID 686979; 420,000 tested, 12% active; Potency, µM (titrated, usually from 46.2 µM), actives largely listed as inhibitors; chicken DT40 Tdp1-/-;hTDP1 cells + 20 nM CPT, ATP luminescence, 48 h; further: nearly all actives have a fitted effect of over 55% in size
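Cell growth measured by CellTiter-Glo luminescence after a minimum 48 h, 37 C compound exposure with 20 nM CPT in Tdp1-knockout DT40 cells stably expressing hTDP1, seeded 400/well; qHTS titration format.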
TDP1 cell noCPT: qHTS for Inhibitors of human tyrosyl-DNA phosphodiesterase 1 (TDP1): qHTS in cells in absence of CPT; DT40 Tdp1-/- hTDP1 cells, no CPT, ATP luminescence, 48 h; Potency, µM (highest dose often 46.2 µM), hits mostly inhibitors; 420,000 tested, 15% active; further: nearly all actives have a fitted effect of over 55% in size
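A cellular qHTS used chicken DT40 cells lacking endogenous Tdp1 but carrying stably transfected human TDP1. Compounds were applied without camptothecin, and cell growth kinetics were judged by ATP-dependent luminescence after ≥48 hr.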
HT1080 IDH1KD tx: toxicity to HT-1080 IDH1 knockdown cells (counter line) | Potency, µM (doses to about 46.1 µM), actives largely listed as cytotoxic | 360,000 tested, 2% active | AID 686971 | HT-1080 IDH1 knockdown viability, ATP luminescence, 48 h
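CellTiter-Glo luminescence after 48 h compound exposure at 37 degrees C of IDH1-knockdown HT-1080 cells in 5% FBS RPMI. %Activity scaled between DMSO wells and cell-free media wells, with curves fitted and assigned curve classes.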
IL-1B inflam inh: inflammasome signaling inhibition, IL-1 beta readout; THP-1 LPS/ATP IL-1B secretion, AlphaLISA, 16 h; stronger effect = lower value; activity change, % at 57.5 µM; 360,000 tested, 4.7% active; in the data active means activity change below about -50%; inconclusive means mostly about -30% to -49%
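Secreted IL-1B measured by AlphaLISA bead assay after 16 h compound exposure of THP-1 cells; compounds (final up to 57.5 uM) added 1 h before LPS (250 ng/mL) and ATP (1.25 mM) stimulation; lower signal means less secretion.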
ELG1 repair inh: blocks ELG1-dependent DNA repair in HEK293T cells. HEK293T ELG1-luciferase reporter, luminescence, 16 h; DNA damage induced by 5-fluorouridine. Potency, µM (top dose mostly 46.1 µM), most hits filed as inhibitors. 330,000 tested, 2.3% active; further: nearly all actives have a fitted effect of over 55% in size
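Overnight (16 hr) co-exposure of 2,000 cells/well to 5-fluorouridine and compound at 37 °C preceded detection. Luciferase was quantified via ONE-Glo luminescence; loss of signal denotes inhibition.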
Large screens that a line does not name were inactive. Unless noted, the call rests on the fitted dose curve; in most records, active means well fitted curve in the direction sought with a large enough effect; inconclusive means small, poorly fitted or top-dose-only effect, or another doubt; inactive means no such curve, though single readings can be large; an effect the other way counts as inactive or inconclusive.

O=C(O)/C=C/C(=O)Nc1ccc(SC(F)(F)C(F)(F)C(F)(F)F)cc1	IL-1B inflam inh -54
COc1cccc(C(=O)NCc2cn3ccccc3n2)c1	none (no result: HT1080NT lethal, HT1080 IDH1KD tx, IL-1B inflam inh, ELG1 repair inh)
COc1ccc(N2CCN(C3C(=O)Nc4ccccc4-n4nnnc43)CC2)cc1 (configuration not stated)	none (no result: ELG1 repair inh)
CCN(CC)c1ccc(NC(=O)CN2CCN(c3ccccc3F)CC2)cc1	DT40 TDP1 CPT inconclusive, TDP1 cell noCPT inconclusive
CCN1C(=O)[C@H]2[C@@H](c3ccc(C(F)(F)F)cc3)N[C@]3(CCCN(Cc4ccccc4)C3=O)[C@H]2C1=O	DT40 TDP1 CPT 20.6µM, TDP1 cell noCPT 16.4µM (no result: ELG1 repair inh)
CN(C1CCCCC1)S(=O)(=O)c1ccc2c(c1)c(=O)c(C(=O)NCCc1ccc(Cl)cc1)cn2C	DT40 TDP1 CPT inconclusive, TDP1 cell noCPT 20.6µM (no result: HT1080NT lethal, HT1080 IDH1KD tx, IL-1B inflam inh, ELG1 repair inh)
COc1ccccc1CNCCS(=O)(=O)NN1CCOCC1	ELG1 repair inh inconclusive
O=C(Nc1ccc(F)cc1)C(c1cccc(F)c1)N1CCN(Cc2c(F)cccc2Cl)CC1 (configuration not stated)	HT1080NT lethal inconclusive, DT40 TDP1 CPT inconclusive, TDP1 cell noCPT inconclusive (no result: ELG1 repair inh)
CC(CN(C)Cc1nc(Cc2cccc(C(F)(F)F)c2)no1)CN1CCCC1 (configuration not stated)	DT40 TDP1 CPT 20.6µM, TDP1 cell noCPT 23.1µM
COc1ccc2nc(C)cc(N3CCC(C(N)=O)CC3)c2c1	none
COc1ccc2[nH]c(C(=O)N/N=C/c3ccc(O)cc3O)cc2c1	HT1080NT lethal inconclusive, DT40 TDP1 CPT 4.6µM, TDP1 cell noCPT 3.7µM, HT1080 IDH1KD tx 2.3µM, ELG1 repair inh inconclusive
CC1CN(C(=O)CCCN2C(=O)c3ccccc3C2=O)CC(C)O1 (configuration not stated)	none
CCN(CC(=O)Nc1ccccc1OC)C(=O)CC1CCCC1	none
CCc1cccc(C)c1NC(=S)NCC1CCN(c2ccc(OC)cc2)C1 (configuration not stated)	HT1080NT lethal inconclusive, DT40 TDP1 CPT 20.6µM, TDP1 cell noCPT 20.6µM, HT1080 IDH1KD tx inconclusive, IL-1B inflam inh -67.0, ELG1 repair inh inconclusive
CC(=O)OCC(=O)[C@@]1(O)CC[C@H]2[C@@H]3CCC4=CC(=O)C=C[C@]4(C)[C@@]3(F)[C@@H](O)C[C@@]21C	IL-1B inflam inh -56
COC(=O)c1sc(NC(=O)c2c(C)noc2C)nc1C	none
CN(C)/C=C/C(=O)/C=C/c1ccc(Cl)cc1	HT1080NT lethal 12µM, TDP1 cell noCPT inconclusive, HT1080 IDH1KD tx inconclusive, IL-1B inflam inh -100, ELG1 repair inh inconclusive
CCN(Cc1ccncc1)Cc1nc(Cc2ccccc2Cl)no1	HT1080NT lethal inconclusive, DT40 TDP1 CPT inconclusive, TDP1 cell noCPT 13µM, ELG1 repair inh inconclusive
CCOC(=O)c1cc(-c2ccc(N3CCOCC3)cc2)nn1-c1ccccc1	DT40 TDP1 CPT 21µM, TDP1 cell noCPT 12µM, ELG1 repair inh inconclusive
CCOC(=O)N1CCc2c(sc3c2c(=O)n(CCc2ccccc2)c(=O)n3CC(=O)Nc2ccccc2C)C1	DT40 TDP1 CPT 8.2µM, TDP1 cell noCPT 8.2µM (no result: HT1080NT lethal, HT1080 IDH1KD tx, IL-1B inflam inh, ELG1 repair inh)
CCC(c1nnnn1C(C)(C)C)N1CCN(c2cc(Cl)ccc2C)CC1 (configuration not stated)	DT40 TDP1 CPT inconclusive, TDP1 cell noCPT 16µM, ELG1 repair inh inconclusive
COc1ccc(CNC(=O)CC[C@H]2O[C@@H](n3ccc(=O)[nH]c3=O)[C@H](O)[C@@H]2O)cc1	none (no result: ELG1 repair inh)

Screening data: PubChem BioAssay, National Center for Advancing Translational Sciences (NCATS)
